Results as given in PubChem BioAssay (Tox21).
Results filed as inconclusive are left out. Activity calls are given as the source filed them. The call rests on the fitted dose curve; in most records, active means well fitted curve in the direction sought with a large enough effect in the repeat runs; inconclusive means weak or mixed curves; inactive means no such curve, though single readings can be large; an effect the other way counts as inactive or inconclusive.

Legend:
[1] = Caspase-3/7 induction in HepG2 cells by small molecules, qHTS assay (AID 1346978); further: nearly all actives have a fitted effect of over 15% in size
Method in brief: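 Caspase-3/7 induction was measured by Caspase-Glo 3/7 luminescence (30 min, room temperature) after a 17 hr compound exposure of wild-type HepG2 cells seeded at 2,000 per well and pre-incubated 5 hr.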

[2] = Caspase-3/7 induction in CHO-K1 cells by small molecules, qHTS cell viability counter screen (AID 1346979); further: nearly all actives have a fitted effect of over 35% in size; further: potency means the concentration at half of the fitted maximal effect
Method in brief: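 To flag cytotoxic compounds, treated CHO-K1 wild-type cells were given CellTiter-Fluor at 16hr and read fluorescently after 1hr at 37C; the caspase-3/7 luminescence was measured in these same wells.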

[3] = Caspase-3/7 induction in CHO-K1 cells by small molecules, qHTS assay (AID 1346980); further: nearly all actives have a fitted effect of over 15% in size
Method in brief: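 Luminescent Caspase-Glo 3/7 read (30min, room temperature) quantified apoptosis induction. Cells were wild-type CHO-K1, treated with compound for 17hr at 37 C and 5% CO2.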

[4] = biological target: Nuclear receptor subfamily 1 group I member 2 (Homo sapiens) (UniProt O75469); test: Human pregnane X receptor (PXR) small molecule agonists, qHTS assay (AID 1346982); further: nearly all actives have a fitted effect of over 35% in size; further: potency means the concentration at half of the fitted maximal effect
Method in brief: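 After plating in 5% charcoal-stripped FBS and a 5 hr rest, PXR-Luc HepG2 cells received compounds in DMSO. Following 24 hr at 37 C, ONE-Glo was added and light output read.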

[5] = biological target: Cytochrome P450 2D6 (Homo sapiens) (UniProt P10635); test: Cytochrome P450 Family 2 Subfamily D Member 6 (CYP2D6) small molecule antagonists: luciferase reporter qHTS assay (AID 1671196); further: nearly all actives have a fitted effect of over 50% in size; further: potency means the concentration at half of the fitted maximal effect; on activity change, negative = inhibition: series mostly up to about 120 µM
Method in brief: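 Quantitative HTS of Tox21 chemicals against CYP2D6 using a luminescent proluciferin substrate. After NADPH addition, 1 h room-temperature reaction; luminescence recorded 20 min post detection reagent.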

[6] = biological target: Cytochrome P450 2C19 (Homo sapiens) (UniProt P33261); test: Cytochrome P450 Family 2 Subfamily C Member 19 (CYP2C19) small molecule antagonists: luciferase reporter qHTS assay (AID 1671197); further: nearly all actives have a fitted effect of over 65% in size; further: potency means the concentration at half of the fitted maximal effect; on activity change, negative = inhibition: series mostly up to about 120 µM
Method in brief: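 First, compounds are pinned into enzyme-substrate mix and held 10 min at room temperature. Second, NADPH regeneration solution is added and plates incubate 1 h at 37C. Third, detection reagent is added and luminescence read after 20 min.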

[7] = biological target: Cytochrome P450 1A2 (Homo sapiens) (UniProt P05177); test: Cytochrome P450 Family 1 Subfamily A Member 2 (CYP1A2) small molecule antagonists: luciferase reporter qHTS assay (AID 1671199); further: nearly all actives have a fitted effect of over 50% in size; further: potency means the concentration at half of the fitted maximal effect; on activity change, negative = inhibition: series mostly up to about 120 µM
Method in brief: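 Quantitative high-throughput format using the P450-Glo CYP1A2 system. Reaction initiated by NADPH regeneration solution, 1 h at room temperature, then stopped with detection reagent; luminescence measured 20 min later.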

[8] = biological target: Voltage-gated inwardly rectifying potassium channel KCNH2 (Homo sapiens) (UniProt Q12809); test: Human Ether-a-go-go-Related Gene (hERG) channel small molecule antagonists: fluorescence cell-based qHTS assay (AID 1671200); further: nearly all actives have a fitted effect of over 50% in size; further: potency means the concentration at half of the fitted maximal effect;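 on activity change, negative = inhibition: hERG-expressing U2OS cells given a thallium stimulus after FluxOR II dye loading; series mostly up to about 77 µM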
Method in brief: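 Measured: Tl+ flux via fluorescence (480/540 nm) in hERG-expressing U2OS cells after 1 h dye loading at room temperature.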

[9] = biological target: Cytochrome P450 3A4 (Homo sapiens) (UniProt P08684); test: Cytochrome P450 Family 3 Subfamily A Member 4 (CYP3A4) small molecule antagonists: luciferase reporter qHTS assay (AID 1671201); further: nearly all actives have a fitted effect of over 50% in size; further: potency means the concentration at half of the fitted maximal effect; on activity change, negative = inhibition: series mostly up to about 120 µM
Method in brief: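 Setup: enzyme-substrate mix, compound pin transfer, 10 min RT. Reaction: NADPH regeneration solution, 1 h RT. Readout: detection reagent stops turnover, luminescence measured after 20 min, expressed in relative luminescence units.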

[10] = biological target: Cytochrome P450 2C9 (Homo sapiens) (UniProt P11712); test: Cytochrome P450 Family 2 Subfamily C Member 9 (CYP2C9) small molecule antagonists: luciferase reporter qHTS assay (AID 1671198); further: nearly all actives have a fitted effect of over 50% in size; further: potency means the concentration at half of the fitted maximal effect; on activity change, negative = inhibition: series mostly up to about 120 µM
Method in brief: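 Enzyme-substrate mix preincubated with compound 10 min at room temperature; reaction started with NADPH regeneration solution, 1 h 37C. Luminescent luciferin product read after 20 min detection reagent.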

[11] = Caspase-3/7 induction in HepG2 cells by small molecules, qHTS cell viability counter screen (AID 1346981); further: series mostly up to about 92 µM; nearly all actives have a fitted effect of over 30% in size
Method in brief: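 The parent HepG2 line is plated at 2,000 cells per well and rested 5 hr before compound pinning from DMSO stocks. Following a 16-hr treatment at 37 C, a fluorogenic live-cell substrate (CellTiter-Fluor) reports viability after 1 hr.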

[12] = biological target: Nuclear receptor subfamily 1 group I member 2 (Rattus norvegicus) (UniProt Q9R1A7); test: Rat pregnane X receptor (rPXR) activation by small molecules, qHTS assay (AID 1346983); settings: rPXR luciferase reporter cells, One-Glo luminescence, 24 h; max activation: stronger effect = higher value; further: nearly all actives have a fitted effect of over 20% in size
Method in brief: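 Luminescent readout (One-Glo luciferase, 30 min room temperature) followed 24 hr compound treatment at 37 C of rPXR cells plated 2,000 per well and preincubated 5hr; qHTS format with compounds delivered in DMSO.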

[13] = biological target: Nuclear receptor subfamily 1 group I member 2 (Homo sapiens) (UniProt O75469); test: CYP3A4 induction through human pregnane X receptor (PXR) by small molecules, qHTS assay (AID 1346984); further: nearly all actives have a fitted effect of over 40% in size; further: potency means the concentration at half of the fitted maximal effect
Method in brief: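 Human PXR activation is tracked via CYP3A4 promoter-luciferase in DPX-2 (HepG2) cells. Compounds treat cells for 24hr at 37C, and luminescence is read after One-Glo.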

[14] = biological target: Nuclear receptor subfamily 1 group I member 2 (Homo sapiens) (UniProt O75469); test: Human pregnane X receptor (PXR) activation by small molecules, qHTS assay (AID 1346985); further: nearly all actives have a fitted effect of over 40% in size; further: potency means the concentration at half of the fitted maximal effect
Method in brief: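 DPX-2 cells (HepG2 co-transfected with a PXR response element and a CYP3A4-promoter luciferase construct) were seeded at 2,000 per well, rested 5 hr at 37C, then exposed to DMSO-dissolved compounds for 24 hr. Activation was read as luciferase luminescence.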
On the % scale 0 is the no-effect control and ±100 the full control effect.

Cytochrome P450 2C9 (Homo sapiens), sequence (P11712 whole entry, looked up): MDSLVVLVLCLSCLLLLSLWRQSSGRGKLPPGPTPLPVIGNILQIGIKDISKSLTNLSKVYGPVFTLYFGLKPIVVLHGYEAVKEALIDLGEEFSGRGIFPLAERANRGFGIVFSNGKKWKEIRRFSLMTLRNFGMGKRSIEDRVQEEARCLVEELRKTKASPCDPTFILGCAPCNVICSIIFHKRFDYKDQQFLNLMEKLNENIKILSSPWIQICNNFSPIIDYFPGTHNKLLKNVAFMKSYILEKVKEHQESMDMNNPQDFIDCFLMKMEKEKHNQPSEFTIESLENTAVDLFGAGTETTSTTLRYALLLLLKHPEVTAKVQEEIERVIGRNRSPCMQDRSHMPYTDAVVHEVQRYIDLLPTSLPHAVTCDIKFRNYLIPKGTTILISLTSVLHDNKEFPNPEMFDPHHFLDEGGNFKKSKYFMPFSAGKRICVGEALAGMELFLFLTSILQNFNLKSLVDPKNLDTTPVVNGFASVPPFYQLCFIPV
Cytochrome P450 1A2 (Homo sapiens), sequence (P05177 whole entry, looked up): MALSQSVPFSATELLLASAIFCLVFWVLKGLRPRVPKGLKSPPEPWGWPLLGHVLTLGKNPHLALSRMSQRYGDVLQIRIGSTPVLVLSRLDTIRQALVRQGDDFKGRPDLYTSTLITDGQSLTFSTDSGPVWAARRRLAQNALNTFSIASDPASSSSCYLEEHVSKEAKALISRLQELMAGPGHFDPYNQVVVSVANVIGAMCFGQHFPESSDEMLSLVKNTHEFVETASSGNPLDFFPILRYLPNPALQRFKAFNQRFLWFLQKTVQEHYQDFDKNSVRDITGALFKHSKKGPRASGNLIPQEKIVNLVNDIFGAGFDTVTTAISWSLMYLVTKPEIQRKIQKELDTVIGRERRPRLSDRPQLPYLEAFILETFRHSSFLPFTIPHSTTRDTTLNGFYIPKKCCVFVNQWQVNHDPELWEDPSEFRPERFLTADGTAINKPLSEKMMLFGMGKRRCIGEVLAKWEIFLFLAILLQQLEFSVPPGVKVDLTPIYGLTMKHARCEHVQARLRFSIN
Nuclear receptor subfamily 1 group I member 2 (Rattus norvegicus), sequence (Q9R1A7 whole entry, looked up): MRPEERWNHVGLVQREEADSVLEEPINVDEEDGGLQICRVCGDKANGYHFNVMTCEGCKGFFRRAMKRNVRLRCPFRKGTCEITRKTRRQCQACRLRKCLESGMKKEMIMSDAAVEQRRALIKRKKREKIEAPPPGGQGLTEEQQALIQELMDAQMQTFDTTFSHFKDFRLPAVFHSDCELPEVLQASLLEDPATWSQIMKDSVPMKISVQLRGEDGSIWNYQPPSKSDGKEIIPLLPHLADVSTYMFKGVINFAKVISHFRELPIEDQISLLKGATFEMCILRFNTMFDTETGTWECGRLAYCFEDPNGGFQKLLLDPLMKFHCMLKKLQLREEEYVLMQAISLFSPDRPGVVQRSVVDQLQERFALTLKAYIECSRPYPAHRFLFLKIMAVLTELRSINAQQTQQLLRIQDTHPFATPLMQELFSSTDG
Cytochrome P450 3A4 (Homo sapiens), sequence (P08684 whole entry, looked up): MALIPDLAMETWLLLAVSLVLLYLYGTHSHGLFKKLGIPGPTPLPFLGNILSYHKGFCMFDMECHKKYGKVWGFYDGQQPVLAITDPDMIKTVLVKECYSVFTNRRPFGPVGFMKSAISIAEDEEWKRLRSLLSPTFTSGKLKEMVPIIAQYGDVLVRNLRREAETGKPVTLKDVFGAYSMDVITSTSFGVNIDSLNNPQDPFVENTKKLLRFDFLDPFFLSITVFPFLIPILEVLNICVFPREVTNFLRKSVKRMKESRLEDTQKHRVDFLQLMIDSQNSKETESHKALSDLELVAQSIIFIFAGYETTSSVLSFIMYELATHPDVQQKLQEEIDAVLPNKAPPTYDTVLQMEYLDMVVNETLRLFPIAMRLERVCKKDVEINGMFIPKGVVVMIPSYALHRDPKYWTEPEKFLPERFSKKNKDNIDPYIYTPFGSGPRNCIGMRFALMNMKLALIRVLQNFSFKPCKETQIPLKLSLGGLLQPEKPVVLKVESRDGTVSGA
Cytochrome P450 2D6 (Homo sapiens), sequence (P10635 whole entry, looked up): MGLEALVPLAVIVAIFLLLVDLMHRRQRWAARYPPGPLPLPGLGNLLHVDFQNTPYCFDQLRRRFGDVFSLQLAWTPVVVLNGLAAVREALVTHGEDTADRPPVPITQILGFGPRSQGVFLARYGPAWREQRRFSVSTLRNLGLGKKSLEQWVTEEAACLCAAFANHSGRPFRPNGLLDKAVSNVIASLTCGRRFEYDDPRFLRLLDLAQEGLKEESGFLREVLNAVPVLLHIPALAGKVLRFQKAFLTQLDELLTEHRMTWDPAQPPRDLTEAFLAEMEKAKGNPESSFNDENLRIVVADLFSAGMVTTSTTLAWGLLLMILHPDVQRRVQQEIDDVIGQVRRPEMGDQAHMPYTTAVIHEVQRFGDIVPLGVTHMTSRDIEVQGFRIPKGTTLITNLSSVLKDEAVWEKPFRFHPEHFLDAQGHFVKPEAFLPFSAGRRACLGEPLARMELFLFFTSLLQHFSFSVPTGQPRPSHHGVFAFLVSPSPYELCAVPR
Voltage-gated inwardly rectifying potassium channel KCNH2 (Homo sapiens), sequence (Q12809 whole entry, looked up): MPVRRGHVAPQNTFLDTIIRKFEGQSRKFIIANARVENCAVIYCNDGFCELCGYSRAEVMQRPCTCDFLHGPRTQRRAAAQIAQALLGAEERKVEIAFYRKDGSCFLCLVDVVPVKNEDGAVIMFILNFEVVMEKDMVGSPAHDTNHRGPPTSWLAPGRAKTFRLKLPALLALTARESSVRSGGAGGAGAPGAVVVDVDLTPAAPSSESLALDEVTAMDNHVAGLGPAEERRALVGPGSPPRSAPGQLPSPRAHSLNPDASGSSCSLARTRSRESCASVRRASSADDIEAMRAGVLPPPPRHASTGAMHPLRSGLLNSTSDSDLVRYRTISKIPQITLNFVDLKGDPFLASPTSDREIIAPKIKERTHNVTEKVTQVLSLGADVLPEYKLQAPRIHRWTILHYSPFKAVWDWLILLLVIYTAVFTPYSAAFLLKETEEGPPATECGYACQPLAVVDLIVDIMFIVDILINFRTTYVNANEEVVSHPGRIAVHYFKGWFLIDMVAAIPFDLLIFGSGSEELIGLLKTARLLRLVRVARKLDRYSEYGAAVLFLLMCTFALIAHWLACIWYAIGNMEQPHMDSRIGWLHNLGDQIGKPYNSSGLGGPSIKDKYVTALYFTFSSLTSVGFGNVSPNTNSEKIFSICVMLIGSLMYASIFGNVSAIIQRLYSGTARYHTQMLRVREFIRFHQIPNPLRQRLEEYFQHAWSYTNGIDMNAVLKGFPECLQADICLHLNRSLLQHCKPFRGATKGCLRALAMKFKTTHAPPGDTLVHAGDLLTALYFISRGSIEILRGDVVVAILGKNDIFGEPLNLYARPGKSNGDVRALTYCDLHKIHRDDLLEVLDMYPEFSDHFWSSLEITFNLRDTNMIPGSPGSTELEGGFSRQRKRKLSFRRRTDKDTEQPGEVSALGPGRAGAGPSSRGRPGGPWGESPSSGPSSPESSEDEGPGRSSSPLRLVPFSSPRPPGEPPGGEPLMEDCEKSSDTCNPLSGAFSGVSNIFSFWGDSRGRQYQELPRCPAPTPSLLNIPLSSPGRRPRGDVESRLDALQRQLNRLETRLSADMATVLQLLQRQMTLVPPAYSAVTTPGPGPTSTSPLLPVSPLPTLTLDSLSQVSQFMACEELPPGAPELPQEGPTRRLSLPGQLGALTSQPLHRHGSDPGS
Nuclear receptor subfamily 1 group I member 2 (Homo sapiens), sequence (O75469 whole entry, looked up): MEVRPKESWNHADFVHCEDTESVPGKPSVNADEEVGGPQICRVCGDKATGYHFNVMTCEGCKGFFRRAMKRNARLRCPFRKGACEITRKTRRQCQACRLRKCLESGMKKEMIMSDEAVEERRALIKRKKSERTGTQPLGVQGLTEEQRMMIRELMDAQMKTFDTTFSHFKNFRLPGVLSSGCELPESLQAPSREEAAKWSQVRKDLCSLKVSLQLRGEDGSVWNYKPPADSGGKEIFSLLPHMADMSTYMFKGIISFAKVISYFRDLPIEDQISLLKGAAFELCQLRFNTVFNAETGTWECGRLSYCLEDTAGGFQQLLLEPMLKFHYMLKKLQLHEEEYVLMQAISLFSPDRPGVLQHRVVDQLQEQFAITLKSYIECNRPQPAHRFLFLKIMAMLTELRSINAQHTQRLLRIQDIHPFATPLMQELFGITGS
Cytochrome P450 2C19 (Homo sapiens), sequence (P33261 whole entry, looked up): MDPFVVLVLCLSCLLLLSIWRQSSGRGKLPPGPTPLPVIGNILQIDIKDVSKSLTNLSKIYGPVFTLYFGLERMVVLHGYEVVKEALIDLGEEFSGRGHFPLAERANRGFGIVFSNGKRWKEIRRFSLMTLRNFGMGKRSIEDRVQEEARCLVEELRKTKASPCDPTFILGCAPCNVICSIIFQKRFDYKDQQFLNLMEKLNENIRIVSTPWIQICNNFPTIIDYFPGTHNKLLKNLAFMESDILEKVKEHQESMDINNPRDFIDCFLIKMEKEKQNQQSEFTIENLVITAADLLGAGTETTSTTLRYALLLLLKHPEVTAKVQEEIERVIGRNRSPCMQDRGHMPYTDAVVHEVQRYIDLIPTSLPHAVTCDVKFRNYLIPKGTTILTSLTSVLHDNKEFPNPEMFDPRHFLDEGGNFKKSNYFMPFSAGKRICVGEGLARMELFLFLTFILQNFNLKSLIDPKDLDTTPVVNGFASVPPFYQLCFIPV

CC1=NN(c2cc(Cl)c(S(=O)(=O)O)cc2Cl)C(=O)C1N=Nc1ccc(S(=O)(=O)O)cc1 (configuration not stated)
active: Potency [2] 54.5 µM
inactive: Potency [1] | outcome [3] | Potency [4] | Potency [5] | Potency [6] | Potency [7] | Potency [8] | Potency [9]

O=C(O)CN(CCN(CC(=O)O)CC(=O)O)CCN(CC(=O)O)CC(=O)O
inactive: caspase activation [1] 0.916% [at 19 µM] | caspase-3/7 activation [3] 5.14% [at 19 µM] | activation [4] 8.36% [at 19 µM] | activity change, negative = inhibition [5] -5.69% [at 23.6 µM] | activity change, negative = inhibition [6] 49.7% [at 23.6 µM] | Potency [10] | activity change, negative = inhibition [8] 6.28% [at 15.8 µM] | activity change, negative = inhibition [9] 10.1% [at 23.6 µM]
active: Potency [2] 13 µM

CCCNC(C)(C)COC(=O)c1ccccc1
inactive: Potency [1] | Potency [2] | outcome [3] | Potency [11] | Potency [8]

Cc1cc2nc(N)sc2cc1C
inactive: Potency [1] | Potency [2] | outcome [3] | Potency [8]
active: Potency [4] 27.6 µM | Potency [5] 32 µM | Potency [6] 28.5 µM | Potency [10] 35.9 µM | Potency [9] 25.4 µM

Cc1cccc(C)c1NC(=O)CN1CCCCCC1
inactive: Potency [1] | Potency [2] | outcome [3] | max activation [12] -0.265% | Potency [14] | Potency [10] | Potency [7] | Potency [8] | Potency [9]
active: Potency [4] 11.9 µM | Potency [13] 14.1 µM | Potency [5] 12.3 µM

CC(=O)N[C@@H](CC(C)C)C(=O)O
inactive: Potency [1] | Potency [2] | outcome [3] | Potency [11] | Potency [8]

CC(C)NCC(O)COc1ccc(CCOCC2CC2)cc1 (configuration not stated)
inactive: Potency [1] | Potency [2] | outcome [3] | Potency [11] | Potency [8]

Cc1onc(-c2ccccc2)c1C(=O)Cl
inactive: Potency [1] | Potency [2] | outcome [3] | Potency [4] | Potency [5] | Potency [6] | Potency [10] | Potency [7] | Potency [8] | Potency [9]

O=C(O)c1ccccc1Nc1cc(Cl)ccc1C(=O)O
inactive: caspase activation [1] 0.287% [at 19 µM] | activity change, negative = cytotoxicity [2] 5.08% [at 19 µM] | caspase-3/7 activation [3] 1.36% [at 19 µM] | activation [4] 5.75% [at 19 µM] | activity change, negative = inhibition [8] 6.42% [at 15.8 µM] | activity change, negative = inhibition [9] 34.1% [at 23.6 µM]
active: Potency [5] 1.51 µM

Nc1cccc(S(=O)(=O)O)c1
active: Potency [5] 71.2 µM
inactive: Potency [1] | Potency [2] | outcome [3] | Potency [4] | Potency [6] | Potency [7] | Potency [8] | Potency [9]

Cc1cc2c(s1)Nc1ccccc1N=C2N1CCN(C)CC1
active: Potency [2] 7.5 µM
inactive: Potency [1] | outcome [3] | Potency [4] | max activation [12] -3.7% | Potency [13] | Potency [14] | Potency [5] | Potency [6] | Potency [7] | Potency [8] | Potency [9]

OCc1c2ccccc2cc2ccccc12
active: Potency [4] 48.7 µM | Potency [6] 35.7 µM | Potency [10] 22.5 µM | Potency [7] 0.897 µM | Potency [9] 25.3 µM
inactive: Potency [1] | Potency [2] | outcome [3] | Potency [8]

CC(C)C[C@H](NC(=O)OCC1c2ccccc2-c2ccccc21)C(=O)O
inactive: Potency [1] | Potency [2] | outcome [3] | Potency [11] | Potency [8]

O=C(O)[C@@H](O)[C@H](O)[C@H](O)[C@@H](O)C(=O)O
inactive: Potency [1] | Potency [2] | outcome [3] | Potency [4] | Potency [5] | Potency [6] | Potency [10] | Potency [8] | Potency [9]

O=c1[nH]c(=O)n([C@H]2C[C@H](O)[C@@H](CO)O2)cc1C(F)(F)F
inactive: Potency [1] | Potency [2] | outcome [3] | Potency [4] | max activation [12] 3.55% | Potency [14] | Potency [5] | Potency [6] | Potency [8] | Potency [9]

NCCC(O)(P(=O)(O)O)P(=O)(O)O
inactive: Potency [1] | Potency [2] | outcome [3] | Potency [4] | max activation [12] -0.383% | Potency [13] | Potency [14] | Potency [5] | Potency [6] | Potency [10] | Potency [8] | Potency [9]
active: Potency [7] 24.5 µM

Nc1ccc2ccccc2c1S(=O)(=O)O
active: Potency [4] 62.3 µM | Potency [5] 32.4 µM | Potency [6] 40.7 µM | Potency [7] 3.24 µM | Potency [9] 57.5 µM
inactive: Potency [1] | Potency [2] | outcome [3] | Potency [8]

CCC(=O)c1ccc2c(c1)N(CCCN(C)C)c1ccccc1S2
inactive: Potency [1] | Potency [2] | outcome [3] | Potency [4] | Potency [10] | Potency [9]
active: Potency [5] 1.1 µM | Potency [6] 11 µM | Potency [7] 1.82 µM | Potency [8] 9.52 µM

CC(C)O
inactive: Potency [1] | Potency [2] | outcome [3] | Potency [4] | max activation [12] -2.1% | Potency [13] | Potency [14] | Potency [5] | Potency [6] | Potency [8] | Potency [9]

CCc1cc(Cl)c(OC)c(C(=O)NC[C@@H]2CCCN2CC)c1O
inactive: Potency [1] | Potency [2] | outcome [3] | max activation [12] -0.901% | Potency [6] | Potency [10] | Potency [9]
active: Potency [4] 7.5 µM | Potency [13] 15.8 µM | Potency [14] 25.1 µM | Potency [8] 6.74 µM

CC(C)(C)C1CCCCC1=O (configuration not stated)
inactive: Potency [1] | Potency [2] | outcome [3] | Potency [4] | Potency [6] | Potency [10] | Potency [8] | Potency [9]
